# According to PubChem BioAssay (NCI):
# The panel holds about 83,000 compounds, 20% with a hit somewhere; the sample as a whole holds those more often.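 Results are percent growth after 48 hours of single-concentration exposure. 100 means growth as in untreated cells, lower positive values show inhibition; negative values down to -100 show cell death.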 Unmarked numbers belong to inactive results. Activity calls are given as the source filed them. How the source made its calls: active means growth percent below 10; inactive means the rest.
# How the values were obtained:
# Assay in all cases: NCI-60 one-dose screen, 48 h (100 = growth as untreated, 0 = no growth, -100 = all killed)
# Conditions in all cases: 10 µM unless noted
# SK-MEL-2 melanoma = test system: SK-MEL-2 melanoma
# EKVX NSCLC = test system: EKVX NSCLC
# SN12C renal = test system: SN12C renal
# TK-10 renal = test system: TK-10 renal
# ACHN renal = test system: ACHN renal
# CAKI-1 renal = test system: CAKI-1 renal
# A498 renal = test system: A498 renal
# CCRF-CEM leukemia = test system: CCRF-CEM leukemia
# MOLT-4 leukemia = test system: MOLT-4 leukemia
# SR leukemia = test system: SR leukemia
# RPMI-8226 leukemia = test system: RPMI-8226 leukemia
# OVCAR-8 ovarian = test system: OVCAR-8 ovarian
# OVCAR-5 ovarian = test system: OVCAR-5 ovarian
# OVCAR-4 ovarian = test system: OVCAR-4 ovarian
# SK-OV-3 ovarian = test system: SK-OV-3 ovarian
# IGROV1 ovarian = test system: IGROV1 ovarian
# OVCAR-3 ovarian = test system: OVCAR-3 ovarian
# NCI/ADR-RES ovarian = test system: NCI/ADR-RES ovarian
# HS 578T breast = test system: HS 578T breast
# UO-31 renal = test system: UO-31 renal
SMILES,growth (SK-MEL-2 melanoma) [%],growth (EKVX NSCLC),growth (SN12C renal),growth (TK-10 renal) [%],growth (ACHN renal),growth (CAKI-1 renal),growth (A498 renal),growth (CCRF-CEM leukemia),growth (MOLT-4 leukemia),growth (SR leukemia),growth (RPMI-8226 leukemia),growth (OVCAR-8 ovarian),growth (OVCAR-5 ovarian),growth (OVCAR-4 ovarian),growth (SK-OV-3 ovarian),growth (IGROV1 ovarian),growth (OVCAR-3 ovarian),growth (NCI/ADR-RES ovarian),growth (HS 578T breast) [%],growth (UO-31 renal) [%]
COC1=CC(=O)C(OC)=C(OC)C1=O,99.3,98.6%,101%,115,111%,95.4%,88.2%,31.9%,-7.34% (active),36.5%,67.1%,101%,107%,77.4%,92.5%,113%,104%,100%,–,–
Nc1cc2ccncc2c2ccccc12,45.5,60.4%,52.7%,80.6,36.4%,58.2%,67.5%,66.9%,50.2%,0.467% (active),84.1%,57.6%,76.2%,82.4%,66.2%,58.7%,75.4%,53.2%,116,–
CCNS(=O)(=O)c1ncnc2nc[nH]c12,109,104%,112%,122,119%,94.9%,110%,91.1%,122%,101%,92%,114%,102%,102%,108%,96.9%,113%,99.7%,–,–
c1ccc(CSc2ncnc3nc[nH]c23)nc1,112,99.6%,98.6%,101,105%,57%,102%,102%,97.7%,103%,124%,120%,96.6%,105%,116%,105%,104%,103%,121,–
COCCCNc1nc(NC(=O)c2ccc(F)cc2C)cc(-c2cccnc2)n1,95.6,108%,91.1%,–,109%,99.1%,85.4%,–,93.9%,110%,90.2%,91.6%,106%,117%,108%,109%,106%,94.2%,94,88.5
C=C1CCC2C3(C)COC(c4cccc(Cl)c4)OC3CCC2(C)C1/C=C/C1=CCOC1=O (stereo not drawn),85.6,35.2%,87.2%,88.3,71.5%,70.6%,64.5%,48.4%,33.2%,–,51.8%,71.5%,84.3%,53.7%,78.1%,88.9%,76.9%,44%,96.1,–
CN1CCN(Cc2ccc(NC(=O)c3cncc(C#Cc4c(N)ncc5ccc(C#N)cc45)c3)cc2C(F)(F)F)CC1,57.4,-55.3% (active),6.26% (active),18.3,-92.8% (active),58.3%,43.3%,-14.2% (active),-21.3% (active),-13% (active),-23% (active),-40% (active),-84.5% (active),-73.9% (active),127%,-53.6% (active),90.9%,-30.5% (active),50.8,–
NS(=O)(=O)c1ccc(Nc2nc3n[nH]c(Nc4ccccc4)c3c(=O)[nH]2)cc1,101,107%,103%,106,109%,88.7%,88.9%,105%,89.2%,94.1%,107%,100%,111%,105%,84.4%,102%,106%,99.7%,103,–
Nc1cc(O)cc2cccnc12,110,104%,72.5%,104,77.3%,80.1%,118%,86.6%,93%,73%,68.9%,80.9%,107%,105%,83.4%,53.4%,88.8%,87.3%,121,–
O=C1NC(=O)C(CC(=O)n2c(-c3ccccc3)nc3ccccc32)C(=O)N1,101,93.6%,99.5%,116,101%,90.5%,63.6%,104%,108%,–,101%,101%,103%,103%,98.3%,93.3%,106%,103%,–,–
CC[C@@H](C)OC(=O)c1nn(C(C)=O)c2ccccc12,107,101%,102%,105,108%,97.8%,99.2%,103%,123%,110%,107%,92.7%,101%,103%,114%,110%,112%,94.2%,106,–
Nc1nc(SCc2ccccc2)c2ncn(C3CCCC3)c2n1,94.6,99.6%,107%,125,-81.5% (active),102%,102%,96.3%,113%,81.4%,92.9%,110%,96.4%,101%,107%,98.1%,112%,92.5%,139,–
COc1ccc(-c2cc(=O)[nH]c3c(OC)c4ccccc4c(OC)c23)cc1,27.6,26.4%,43.2%,47.8,50.5%,38.7%,-4.12% (active),10.8%,6.7% (active),-14% (active),4.21% (active),33.3%,36.3%,30.8%,2.24% (active),32.8%,-43.2% (active),3.17% (active),–,–
COc1cnc2c(c1)C(=O)c1c-2n(CCCN2CCNCC2)c(=O)c2cc([N+](=O)[O-])ccc12,77.8,-64.6% (active),-71.5% (active),32.4,-88.4% (active),-94.5% (active),16.9%,-23% (active),-4.73% (active),-21.7% (active),-37.1% (active),-52.8% (active),-77.9% (active),-77.1% (active),3.11% (active),-58.3% (active),-83.1% (active),-44.3% (active),70.7,–
CCCCCC(=O)N(CCCC)CCCC,124,–,96.3%,109,101%,92%,127%,99.1%,105%,95.5%,93.8%,102%,103%,84.6%,93.7%,113%,120%,111%,109,78.5
O=S(=O)(NCCCNc1cc(-c2cn(-c3ccccc3)nc2-c2cccc(O)c2)ccn1)c1ccccc1,74.6,37.8%,68.7%,62.5,–,43.3%,50.6%,38.5%,37.1%,35.5%,32.1%,46.1%,–,59.8%,66.4%,–,58.9%,51.3%,46.9,–
CCc1ccc(C(c2ccc(CC)cc2)C(Cl)(Cl)CCl)cc1,94.2,95.8%,–,109,97.6%,96.6%,81.7%,114%,84.4%,103%,93.6%,110%,99.9%,86.9%,105%,76.6%,86.3%,91.3%,65.4,84.1
